Screening results (PubChem)
A selection: hits, their analogues and other compounds. The true share with any hit is near 4.1%.
DAX1 inh-1 = NR0B1 (DAX1) inhibition; HEK293 Gal4-DAX1 luciferase reporter, luminescence; inhibition, % at 6.75 µM; hit rate 0.99% among 340,000; AID 504766;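 active = inhibition above the mean over all tested compounds plus 3 SD, cut at about 4.2% in these data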;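 note: 0% = DAX1-transfected cells with DMSO and 100% = empty-vector control cells with DMSO; inhibition shows as a rise in luminescence from relieved DAX1 repression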
Target sequence (P51843 207-470 limits assumed): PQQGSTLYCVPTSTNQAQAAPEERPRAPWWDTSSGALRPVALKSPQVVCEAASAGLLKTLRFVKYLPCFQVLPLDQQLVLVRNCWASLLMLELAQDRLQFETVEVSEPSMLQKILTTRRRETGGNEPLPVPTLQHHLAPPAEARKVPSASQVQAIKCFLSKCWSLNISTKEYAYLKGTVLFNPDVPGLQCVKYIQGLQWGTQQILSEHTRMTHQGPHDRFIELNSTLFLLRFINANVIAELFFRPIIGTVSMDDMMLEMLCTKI
hcDAF-12 act = H. contortus DAF-12 activation, primary screen; HEK293 hcDAF-12 lit1-tk-luc reporter, luminescence; 0% DMSO, 100% Δ7-dafachronic acid; hit rate 1.4% among 370,000; activation, % at 6.8 µM; AID 652067;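 active = activation above the mean of all tested compounds plus 3 SD, cut at about 5.5% in these data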;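 note: 100% = response to 3 µM Δ7-dafachronic acid high control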
DAX1 inh-2 = inhibitors of DAX1 repression of SF-1 activated StAR promoter | HEK293T StAR-luciferase reporter, SF-1/DAX-1 repression relief | inhibition, % at 6.8 µM | hit rate 1.1% among 370,000;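 active = inhibition above the mean over all tested compounds plus 3 SD, cut at about 3.6% in these data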;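 note: 0% = DAX-1 cells with DMSO and 100% = cells lacking DAX-1 with DMSO; higher inhibition means more luminescence from relief of DAX-1 repression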
hgDAF-12 ag = activates the H. glycines DAF-12 receptor ligand-binding domain; activation, % at 6.8 µM; HEK293 GAL4-hgDAF12 UAS-luciferase reporter, agonist luminescence; normalized to butyrate control; AID 687014; hit rate 1.8% among 370,000;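 active = activation above a cutoff set at the mean of all screened compounds plus 3 SD, cut at about 10% in these data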;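 note: 0% = DMSO wells and 100% = sodium butyrate wells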
ssDAF-12 act = activators of S. stercoralis DAF-12 nuclear receptor. HEK293 ssDAF-12/GRIP1 lit1-tk-luc reporter, luminescence; % of 3 µM dafachronic acid response. activation, % at 6.8 µM. hit rate 1% among 370,000;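 active = activation above the mean over all tested compounds plus 3 SD, cut at about 0.9% in these data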;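 note: 0% = DMSO-only wells and 100% = 3 µM delta7-dafachronic acid wells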
DAX1 inh confirm = confirmation of human DAX1 (NR0B1) inhibitors; shares compounds with DAX1 inh-2; HEK293T StAR-promoter luciferase reporter, SF-1/DAX-1 repression; inhibition, % at 6.8 µM; hit rate 87% among 2,400; AID 652134;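 active = inhibition above the average of every tested compound plus 3 SD, cut at about 3.8% in these data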;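 note: 0% = DAX-1 cells with DMSO and 100% = no DAX-1 control cells with DMSO; active compounds raise luminescence by relieving repression of the StAR reporter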
Target sequence (P51843 whole entry, looked up): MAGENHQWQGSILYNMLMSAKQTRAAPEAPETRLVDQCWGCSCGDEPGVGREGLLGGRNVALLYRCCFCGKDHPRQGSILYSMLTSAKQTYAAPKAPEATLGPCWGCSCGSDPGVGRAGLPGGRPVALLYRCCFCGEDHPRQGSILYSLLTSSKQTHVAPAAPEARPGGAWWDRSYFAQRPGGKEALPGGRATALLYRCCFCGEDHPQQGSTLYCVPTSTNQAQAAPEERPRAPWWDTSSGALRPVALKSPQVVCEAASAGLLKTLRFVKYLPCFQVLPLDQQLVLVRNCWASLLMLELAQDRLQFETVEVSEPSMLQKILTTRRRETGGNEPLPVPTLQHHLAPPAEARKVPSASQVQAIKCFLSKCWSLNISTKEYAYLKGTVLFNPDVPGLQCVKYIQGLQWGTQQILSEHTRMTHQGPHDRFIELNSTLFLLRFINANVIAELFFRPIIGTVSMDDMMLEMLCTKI
SF1 mutant ctr = nonselective inhibitor or artifact in SF-1 mutant DAX1 counter-screen | HEK293 StAR-luciferase, SF-1 AF2 mutant, luminescence | inhibition, % at 6.8 µM | hit rate 78% among 2,400 | AID 652136 | shares compounds with DAX1 inh-2;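 active = inhibition above the mean of all tested compounds plus 3 SD, cut at about 3% in these data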;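 note: 0% = DAX-1 transfected cells with DMSO and 100% = cells without DAX-1 with DMSO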
LXRb hcDAF ctr = LXR-beta agonism as hcDAF-12 counter-screen. shares compounds with hcDAF-12 act. activation, % at 6.8 µM. 3,400 tested, under 10 active. HEK293 Gal4-LXR tk-luc reporter, luminescence, 24 h; normalized: DMSO 0%, positive control 100%;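 active = mean percent activation of the reporter above a cutoff set as the average over tested compounds plus their standard deviation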
hcDAF12 conf = hcDAF-12 agonism, confirmation assay; hit rate 61% among 3,400; shares compounds with hcDAF-12 act; HEK293 hcDAF-12 lit1-tk-luc reporter, luminescence; % of Δ7-dafachronic acid response; activation, % at 6.8 µM;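 active = mean activation across triplicate tests above the threshold derived from the earlier primary screen, cut at about 5.5% in these data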;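 note: 0% = DMSO only wells and 100% = 3 µM Δ7-dafachronic acid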
Starred values were filed as active, the others as inactive; ! = not active in a repeat.

How did CC(/C=N/NC(=O)c1cccs1)=C\c1ccccc1 do in these assays?
DAX1 inh-1: 1.5; hcDAF-12 act: 6.8*; DAX1 inh-2: 7.0*; hgDAF-12 ag: 16.3*; ssDAF-12 act: 1.4*; DAX1 inh confirm: 17.9*; SF1 mutant ctr: 7.8*; LXRb hcDAF ctr: 1.8; hcDAF12 conf: 7.2*

How did Cc1cc2c(nc1C)CCCN2S(=O)(=O)c1ccccc1 do in these assays?
hcDAF-12 act: -0.6; DAX1 inh-2: 1.9; hgDAF-12 ag: -0.6; ssDAF-12 act: -0.9

What do the screens show for `O=C(OC12CCCN(C1)/C(=C/c1ccncc1)C2)c1ccco1` (configuration not stated)?
hcDAF-12 act: -4.3; DAX1 inh-2: -1.1; hgDAF-12 ag: -2.8; ssDAF-12 act: -1.0

Results for CC(C)Oc1ccc(C(=O)NC2=NCCS2)cc1 ?
DAX1 inh-1: -0.1; hcDAF-12 act: 7.5*; DAX1 inh-2: 9.9*; hgDAF-12 ag: 22.3*; ssDAF-12 act: 0.4; DAX1 inh confirm: 13.6*; SF1 mutant ctr: 8.1*; LXRb hcDAF ctr: 1.1; hcDAF12 conf: 4.4

What do the screens show for `CCCCN1CCN(C(=O)Cn2c(=O)c3ccccc3n(CC)c2=O)CC1`?
hcDAF-12 act: -1.3; DAX1 inh-2: 1.1; hgDAF-12 ag: -1.6; ssDAF-12 act: -1.5

What do the screens show for `CC(C)(C)c1ccc(C(=O)Nc2cc(Cl)c(F)cc2C(=O)O)cc1`?
hcDAF-12 act: -1.5; hgDAF-12 ag: 4.3; ssDAF-12 act: -0.2

What do the screens show for `COC(=O)CCC1NC(=O)C(Cc2c[nH]c3ccccc23)NC(=O)C2CC(=O)OC(C)C(NC(=O)C(C)NC(=O)C3CCCN3C(=O)C3CCCN3C(=O)C(C)NC(C)=O)C(=O)NC(CC(C)C)C(=O)NC(CCCCNC(=O)CCC(C(=O)NC(Cc3ccc(O)cc3)C(=O)O)NC1=O)C(=O)NC(Cc1c[nH]c3ccccc13)C(=O)N1CCCC1C(=O)NC(CO)C(=O)N2` (configuration not stated)?
hcDAF-12 act: -2.5; DAX1 inh-2: -4.1; hgDAF-12 ag: 1.2; ssDAF-12 act: -1.6

Results for COc1ccc(CN(CC#Cc2ccc(C)cc2)C(N)=NC(=O)CCc2ccccc2)c(OC)c1 ?
hcDAF-12 act: 1.0; DAX1 inh-2: -1.6; hgDAF-12 ag: 0.0; ssDAF-12 act: -0.8

Results for COc1ccc(-c2cc3c(nn2)-c2ccccc2C3=O)cc1 ?
DAX1 inh-1: 1.1; hcDAF-12 act: 9.4*; DAX1 inh-2: 4.5*; hgDAF-12 ag: 12.2*; ssDAF-12 act: 2.4*; DAX1 inh confirm: -1.5; SF1 mutant ctr: -3.0; LXRb hcDAF ctr: 0.3; hcDAF12 conf: 1.5

Results for c1ccc(-c2cn3c4c(sc3n2)CCCC4)cc1 ?
DAX1 inh-1: -2.9; hcDAF-12 act: 8.5*; DAX1 inh-2: 6.2*!; hgDAF-12 ag: 4.8; ssDAF-12 act: 0.2; DAX1 inh confirm: 10.0*; SF1 mutant ctr: 1.5; LXRb hcDAF ctr: 1.5; hcDAF12 conf: 18.8*

Results for Cc1ccc(C2=NN(S(C)(=O)=O)C(c3ccc4c(c3)OCO4)C2)cc1 (configuration not stated) ?
DAX1 inh-1: 1.1; hcDAF-12 act: 12.9*; DAX1 inh-2: 5.4*; hgDAF-12 ag: 21.3*; ssDAF-12 act: 0.9*; DAX1 inh confirm: 19.3*; SF1 mutant ctr: 9.0*; LXRb hcDAF ctr: 1.5; hcDAF12 conf: 14.0*

How did O=C(Nn1cnnc1)c1ccncc1 do in these assays?
DAX1 inh-1: 1.4; hcDAF-12 act: 0.1; DAX1 inh-2: -0.1; hgDAF-12 ag: 2.6; ssDAF-12 act: -1.0

What do the screens show for `COC(=O)CSc1nnc(-c2ccc(NS(=O)(=O)c3c(C(C)C)cc(C(C)C)cc3C(C)C)cc2)o1`?
hcDAF-12 act: 0.0; DAX1 inh-2: 1.0; hgDAF-12 ag: 0.2; ssDAF-12 act: -1.8

What do the screens show for `C[C@@H]1OC(C2CCCCC2)N(C)[C@H]2C[C@H]3c4[nH]c5cccc(-c6cccc(F)c6)c5c4CCN3C(=O)[C@@H]12` (some centres not stated)?
hcDAF-12 act: -3.6; DAX1 inh-2: -0.9; hgDAF-12 ag: 0.6; ssDAF-12 act: -1.5

How did CCOC(=O)C1CCCN(C(=O)CCc2nnc(-c3ccc(C(C)=O)s3)o2)C1 (configuration not stated) do in these assays?
DAX1 inh-1: 3.7; hcDAF-12 act: 6.8*; DAX1 inh-2: 5.5*; hgDAF-12 ag: 12.9*; ssDAF-12 act: -0.1; DAX1 inh confirm: 5.8*; SF1 mutant ctr: 5.9*; LXRb hcDAF ctr: 0.8; hcDAF12 conf: 6.1*

What do the screens show for `CCCCOC(=O)Nc1ccc(N2CCOCC2)cc1`?
DAX1 inh-1: 2.6; hcDAF-12 act: 2.2; DAX1 inh-2: 1.0; hgDAF-12 ag: 6.0; ssDAF-12 act: -1.1

Results for Cc1c(C(=O)NC2=NCCS2)oc2ccccc12 ?
DAX1 inh-1: 1.1; hcDAF-12 act: 18.8*; DAX1 inh-2: 5.3*; hgDAF-12 ag: 14.3*; ssDAF-12 act: 2.7*; DAX1 inh confirm: 14.4*; SF1 mutant ctr: 7.2*; LXRb hcDAF ctr: 1.9; hcDAF12 conf: 20.6*

What do the screens show for `Cc1cc(-c2ccc(F)cc2)nc2cc(C(N)=O)nn12`?
DAX1 inh-1: -0.1; hcDAF-12 act: -2.7; DAX1 inh-2: -0.6; hgDAF-12 ag: 1.1; ssDAF-12 act: -0.9

Results for Cc1nc2ccc([N+](=O)[O-])cc2nc1C ?
DAX1 inh-1: 1.8; hcDAF-12 act: -1.4; DAX1 inh-2: 1.0; hgDAF-12 ag: -1.8; ssDAF-12 act: -1.2

What do the screens show for `Cc1ccc(-c2noc(-c3ccccc3Br)n2)cc1`?
DAX1 inh-1: 4.2*; hcDAF-12 act: 16.1*; DAX1 inh-2: 5.5*; hgDAF-12 ag: 14.1*; ssDAF-12 act: 2.9*; DAX1 inh confirm: 16.1*; SF1 mutant ctr: 7.8*; LXRb hcDAF ctr: 1.9; hcDAF12 conf: 21.0*

How did Cc1ccc(-n2nc3ccc(NC(=O)C(C)C)cc3n2)cc1 do in these assays?
DAX1 inh-1: 2.5; hcDAF-12 act: 9.8*; DAX1 inh-2: 5.1*; hgDAF-12 ag: 17.3*; ssDAF-12 act: 1.0*; DAX1 inh confirm: 15.8*; SF1 mutant ctr: 7.7*; LXRb hcDAF ctr: 1.7; hcDAF12 conf: 6.8*

Results for Cc1c(C(=O)Nc2ccc(Oc3ccccc3)cc2)sc2nc3n(c(=O)c12)CCC3 ?
DAX1 inh-1: -2.8; hcDAF-12 act: -3.1; DAX1 inh-2: -1.5; hgDAF-12 ag: -2.6; ssDAF-12 act: -2.0
